Each structure is given as a SMILES string. Records with an inconclusive call do not appear. Active and inactive are the calls of the source. Rule for the calls, unless noted: active = hit-call score of the fitted dose curve at least 0.9, where 1 is the maximum; inactive = score below 0.9.

As a reminder, the AC50 is the midpoint of the concentration-response curve, whichever way the signal moves.

The first assay in a line: ACEA_ER_80hr: ACEA Biosciences xCELLigence Real-Time Cell Analysis on Estrogen Receptor Agonism for Proliferation (AID 2282667; active = hit-call score of the fitted dose curve at least 0.9, where 1 is the maximum). The following applies: T47D proliferation, impedance (xCELLigence), 80 h. The method in brief: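 Real-time impedance growth kinetics of human T-47D breast cells read 80 h after dosing, gain-of-signal fitted relative to DMSO. Compounds: 1:4 serial series, top final concentration 100 uM, n = 2.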
As for `C=CCc1ccc(O)c(OC)c1`, the call was inactive.
As for `O=c1c(O)c(-c2ccc(O)c(O)c2)oc2cc(O)cc(O)c12`, the AC50 was 26.4 µM (active).
As for `CCCCC(CC)COC(=O)CC(C(=O)OCC(CC)CCCC)S(=O)(=O)O` (stereo not given), the compound was called inactive.
Take `CCOC(=O)C(C)(C)Oc1ccc(Cl)cc1`: the compound was called inactive.
Take `Oc1ccc2c(c1)OC[C@@H](N1CCC(O)(c3ccc(F)cc3)CC1)[C@H]2O`: the result was inactive.
Take `NC(=O)Cn1c(=O)cc(CCN2CCN(c3nccc4sccc34)CC2)c2ccc(F)cc21`: the outcome was inactive.
Turning to `CNCc1cc(F)ccc1Oc1ccc(Cl)c(Cl)c1`, the result was inactive.
In the case of `Cc1cccc(Nc2cc(Cl)nc(SCC(=O)O)n2)c1C`, the outcome was inactive.
On the same count and under the same terms, in the case of `CCOC(=O)CCC(=O)OCC` it was “inactive”; in that of `CCNc1cccc(C)c1`, “inactive”; in that of `Nc1ccc2c(c1)C(=O)c1ccccc1C2=O`, “inactive”.
On to `NS(=O)(=O)c1cc2c(cc1Cl)NCNS2(=O)=O`, for which the outcome was inactive.
Still for that read-out and setting: the entry for `CCCCCCCCCCCCCO` is “inactive”; for `CN1CCCC1=O` it is “inactive”; for `C1CCC(SSC2CCCCC2)CC1` it is “inactive”.
For the compound `COCCOC[C@H](CC1(C(=O)NC2CCC(C(=O)O)CC2)CCCC1)C(=O)Oc1ccc2c(c1)CCC2` (stereo not given in full), the compound was called inactive.
Same read-out and setting: the entry for `O=C(N[C@@H](Cc1ccccc1)[C@@H](O)C(=O)N1C[C@@H](O)[C@@H](O)C1)c1cc2cc(Cl)ccc2[nH]1` is “inactive”; for `CCCCCCCCCCCCCCCC` it is “inactive”.
For the compound `O=C(O)Cc1ccccc1Nc1c(Cl)cccc1Cl`, the AC50 was 50 µM (active).
For the compound `O=C(O)CCCCC(=O)O`, the compound was classed as inactive.
Take `CC(C)c1ccc(C(=O)N=C(N)N)cc1S(C)(=O)=O`: the outcome was inactive.
Still for that read-out and setting: the entry for `Nc1ccc(S(=O)(=O)c2ccc(N)cc2)cc1` is “inactive”; for `Cc1ccc(Cl)cc1` it is “inactive”; for `CC(=O)OCCOCCOCCOC(C)=O` it is “inactive”.
For the compound `CC1=C(/C=C/C(C)=C/C=C/C(C)=C/CO)C(C)(C)CCC1`, the result was inactive.
Still for that read-out and setting: in the case of `Nc1nc(N)c2nc(CNc3ccc(C(=O)N[C@@H](CCC(=O)O)C(=O)O)cc3)cnc2n1` it was “inactive”.
As for `CCCCCCOCCO`, the compound was classed as inactive.
On the same count and under the same terms, the entry for `COc1ccc2c(c1)c(CC(=O)O)c(C)n2C(=O)c1ccc(Cl)cc1` is “inactive”; for `FC(F)(F)C(F)(F)C(F)(F)C(F)(F)C(F)(F)C(F)(F)CCI` it is “inactive”; for `C=CCOC(=O)c1ccccc1C(=O)OCC=C` it is “inactive”.

The next assay is described as follows: APR_HepG2_CellCycleArrest_24hr: Apredica 24-hour HepG2 Assay for Cell Cycle Arrest (AID 2282905).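 Note: cell cycle arrest scored as ratio of 2N to 4N nuclear DNA content.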 The conditions noted are these: imaging, actives raise or lower the signal. The method in brief:
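Step one: dose HepG2 with test compounds, 0.39–200 uM, 0.5% DMSO, 24 hr. Step two: fix, permeabilize, stain nuclei with Hoechst 33342. Step three: image six fields per well at 20x, quantify DNA content, fit bidirectionally relative to DMSO.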
Regarding `C=CCc1ccc(O)c(OC)c1`, the outcome was inactive.
In the case of `O=c1c(O)c(-c2ccc(O)c(O)c2)oc2cc(O)cc(O)c12`, the AC50 is 58.4 µM (active).
On to `CCCCC(CC)COC(=O)CC(C(=O)OCC(CC)CCCC)S(=O)(=O)O` (stereo not given), for which the compound was called inactive.
The same measure, in the same setting: in the case of `CCOC(=O)C(C)(C)Oc1ccc(Cl)cc1` it was “inactive”; in that of `Oc1ccc2c(c1)OC[C@@H](N1CCC(O)(c3ccc(F)cc3)CC1)[C@H]2O`, “inactive”.
Consider `NC(=O)Cn1c(=O)cc(CCN2CCN(c3nccc4sccc34)CC2)c2ccc(F)cc21`, for which the outcome was inactive.
On to `CNCc1cc(F)ccc1Oc1ccc(Cl)c(Cl)c1`, for which the compound was called inactive.
Take `Cc1cccc(Nc2cc(Cl)nc(SCC(=O)O)n2)c1C`: the compound was classed as inactive.
Still for that read-out and setting: in the case of `CCOC(=O)CCC(=O)OCC` it was “inactive”.
Still for that read-out and setting: the entry for `CCNc1cccc(C)c1` is “inactive”; for `Nc1ccc2c(c1)C(=O)c1ccccc1C2=O` it is “inactive”; for `NS(=O)(=O)c1cc2c(cc1Cl)NCNS2(=O)=O` it is “inactive”.
Still for that read-out and setting: in the case of `CCCCCCCCCCCCCO` it was “inactive”.
Turning to `CN1CCCC1=O`, the compound was classed as inactive.
For the compound `C1CCC(SSC2CCCCC2)CC1`, the AC50 was 72.3 µM (active).
`COCCOC[C@H](CC1(C(=O)NC2CCC(C(=O)O)CC2)CCCC1)C(=O)Oc1ccc2c(c1)CCC2` (stereo not given in full): the compound was called inactive.
Still for that read-out and setting: in the case of `O=C(N[C@@H](Cc1ccccc1)[C@@H](O)C(=O)N1C[C@@H](O)[C@@H](O)C1)c1cc2cc(Cl)ccc2[nH]1` it was “inactive”.
Regarding `CCCCCCCCCCCCCCCC`, the compound was classed as inactive.
The same measure, in the same setting: the entry for `O=C(O)Cc1ccccc1Nc1c(Cl)cccc1Cl` is “inactive”; for `O=C(O)CCCCC(=O)O` it is “inactive”; for `CC(C)c1ccc(C(=O)N=C(N)N)cc1S(C)(=O)=O` it is “inactive”.
`Nc1ccc(S(=O)(=O)c2ccc(N)cc2)cc1`: the outcome was inactive.
On the same count and under the same terms, in the case of `Cc1ccc(Cl)cc1` it was “inactive”; in that of `CC(=O)OCCOCCOCCOC(C)=O`, “inactive”.
Still for that read-out and setting: the entry for `CC1=C(/C=C/C(C)=C/C=C/C(C)=C/CO)C(C)(C)CCC1` is “inactive”.
Still for that read-out and setting: the entry for `Nc1nc(N)c2nc(CNc3ccc(C(=O)N[C@@H](CCC(=O)O)C(=O)O)cc3)cnc2n1` is “inactive”; for `CCCCCCOCCO` it is “inactive”.
Regarding `COc1ccc2c(c1)c(CC(=O)O)c(C)n2C(=O)c1ccc(Cl)cc1`, the AC50 was 76.4 µM (active).
`FC(F)(F)C(F)(F)C(F)(F)C(F)(F)C(F)(F)C(F)(F)CCI`: the compound was classed as inactive.
The same measure, in the same setting: the entry for `C=CCOC(=O)c1ccccc1C(=O)OCC=C` is “inactive”.
